Assay outcomes (PubChem)
HP1b chromo inh: HTS for Inhibitors of HP1-beta Chromodomain Interactions with Methylated Histone Tails; Chromobox protein homolog 1 (Homo sapiens), P83916; AlphaScreen HP1-beta / biotin-H3K9me3 peptide binding; Potency, µM (top dose mostly 114 µM), for the others: at the top dose activity change, negative = inhibition, most hits filed as inhibitors; actives 0.56% (n = 390,000); AID 540317, 2011; also: nearly all actives have a fitted effect of over 70% in size
Target sequence (P83916 whole entry, looked up): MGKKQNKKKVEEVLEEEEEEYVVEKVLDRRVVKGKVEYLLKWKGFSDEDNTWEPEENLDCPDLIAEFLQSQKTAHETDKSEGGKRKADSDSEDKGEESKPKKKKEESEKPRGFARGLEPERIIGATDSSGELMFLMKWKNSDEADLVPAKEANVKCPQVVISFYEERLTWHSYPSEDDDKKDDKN
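Compound inhibition of the preformed complex between 50 nM HP1-beta and 50 nM biotinylated H3K9me3 peptide was read by AlphaScreen. Buffer was PBS pH 7.4 with 0.01% Tween-20. Incubations ran 30 min at room temperature, with 10 ug/mL donor/acceptor beads.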
BAZ2B inh: qHTS Assay for Inhibitors of BAZ2B | Bromodomain adjacent to zinc finger domain protein 2B (Homo sapiens), Q9UIF8 | AlphaScreen BAZ2B-H3K14Ac peptide displacement | Potency, µM (series often up to 114 µM), inactives show at the top dose activity change, negative = inhibition, hits mostly inhibitors | actives 4.4% (n = 360,000); also: % is scaled to controls: 0 for no effect and ±100 for the full control effect; nearly all actives have a fitted effect of over 60% in size
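BAZ2B 50 nM plus b-H3(5-23)K14Ac 50 nM, PBS pH 7.4/0.01% Tween-20, 30 min RT; compound added (max 110 uM), 30 min RT; streptavidin donor/Ni-chelate acceptor beads 10 ug/mL final, 20 min dark; AlphaScreen read.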
Sfp PPTase inh: qHTS Assay for Inhibitors of Bacillus subtilis Sfp phosphopantetheinyl transferase (PPTase); 4'-phosphopantetheinyl transferase ffp (Bacillus subtilis), Q9F4F7; Biochemical Sfp PPTase activity, qHTS; Potency, µM, for the others: largest response in the series, negative = inhibition, usual class: inhibitors; actives 3.5% (n = 310,000);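 also: the enzyme is Sfp with the accession as filed and its product quenches rhodamine fluorescence; 0% = enzyme reaction without inhibitor and -100% = no enzyme wells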
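Step 1, compound plus 15 nM Sfp-PPTase, 15 min, room temperature. Step 2, add rhodamine-CoA (5 uM) and BHQ-2-YbbR (12.5 uM). Step 3, read 525/598 nm fluorescence at 0 and 30 min.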
JMJD2A Tudor: qHTS Assay for Inhibitors of JMJD2A-Tudor Domain; Lysine-specific demethylase 4A (Homo sapiens), O75164; AlphaScreen JMJD2A-Tudor / H3K4me3 peptide binding; Potency, µM (top dose mostly 114 µM), for inactives: at the highest dose activity change, negative = inhibition, most hits filed as inhibitors; actives 4.4% (n = 390,000); also: % is scaled to controls: 0 for no effect and ±100 for the full control effect; nearly all actives have a fitted effect of over 50% in size
PLK1 PBD block: qHTS for Inhibitors of PLK1-PDB (polo-like kinase 1 - polo-box domain): Primary Screen; Serine/threonine-protein kinase PLK1 (Homo sapiens), P53350; Plk1 PBD binding of FITC phosphopeptide, fluorescence polarization; actives 2.8% (n = 360,000); Potency, µM, inactives show max response, negative = inhibition, usual class: inhibitors; also: series mostly up to about 57 µM; % is scaled to controls: 0 for no effect and ±100 for the full control effect; nearly all actives have a fitted effect of over 65% in size
G9a block: qHTS Assay for Inhibitors of Histone Lysine Methyltransferase G9a; AID 504332, 2011; Histone-lysine N-methyltransferase EHMT2 (Homo sapiens), Q96KQ7; Potency, µM (series often up to 102 µM), for the others: at the highest dose activity, negative = inhibition, actives largely listed as inhibitors; G9a H3K9 monomethylation, AlphaScreen, 2 h; actives 8.8% (n = 350,000); also: % is scaled to controls: 0 for no effect and ±100 for the full control effect; nearly all actives have a fitted effect of over 75% in size
Target sequence (Q96KQ7 913-1193 limits assumed): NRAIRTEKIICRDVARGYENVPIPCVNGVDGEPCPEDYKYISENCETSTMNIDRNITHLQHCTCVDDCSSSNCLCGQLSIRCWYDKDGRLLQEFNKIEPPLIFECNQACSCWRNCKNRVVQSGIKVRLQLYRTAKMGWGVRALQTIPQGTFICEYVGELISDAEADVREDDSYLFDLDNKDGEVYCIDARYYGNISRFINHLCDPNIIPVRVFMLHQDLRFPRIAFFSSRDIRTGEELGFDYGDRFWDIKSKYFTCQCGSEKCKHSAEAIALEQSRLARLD
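Using a bead-based AlphaScreen, monomethylated H3K9 product from 2 h room-temperature reactions (G9a 20 nM, peptide 500 nM, SAM 20 uM) was detected with 0.5 ug/mL rabbit anti-H3K9me1 antibody.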
The depositor's hits bear a star; ? = inconclusive; nt = not tested or not shown; [ ] = another dose, or the depositor's remark. In the library only some 12% were active in any assay of this set; here they are far more common. Calls follow the shape of the dose curve; as a rule, active = well fitted curve in the direction sought with a large enough effect; inconclusive = small, poorly fitted or top-dose-only effect, or another doubt; inactive = no such curve, though single readings can be large; an effect the other way counts as inactive or inconclusive. Potency is read from the fitted curve at half-maximal effect.

SMILES | HP1b chromo inh | BAZ2B inh | Sfp PPTase inh | JMJD2A Tudor | PLK1 PBD block | G9a block
CCN1C(=O)/C(=C\N(C)C)c2ccccc21 | 9% | -1% | -7% | -15% | -3% | 10%[59 µM]
Cc1ccccc1NC(=O)CCn1nc(-c2ccc(Cl)cc2)c2ccccc2c1=O | 29% | ? | nt | -19% | nt | ?
O=C(NCC1COc2ccccc2O1)c1cc(S(=O)(=O)N2CCOCC2)ccc1F (stereo not given) | 20% | 4% | nt | -14% | -1% | 22µM*
COCCNc1nc(C)c(C(C)=O)s1 | 45% | -29% | 16% | -15% | -10% | 40µM*
COc1ccccc1N(C)C(=O)Cn1c(=O)oc2cc(S(=O)(=O)N3CCCC3)ccc21 | 68% | -25% | nt | 4% | nt | 6%[59 µM]
Nc1cccc2c1C(=O)N(C(=O)c1cccc(S(=O)(=O)N3CCCC3)c1)C2=O | 69% | 2% | 6% | -8% | 4.2µM* | ?
CC(C)=NOCc1ccc(-c2cn([C@@H]3COC[C@H]3O)nn2)cc1 | nt | -4% | 14% | nt | nt | 40µM*
Cc1cn([C@H]2C[C@H](O)[C@@H](CNCC3=Cc4cc(O)ccc4OC3)O2)c(=O)[nH]c1=O | nt | nt | nt | nt | -5% | nt
CCCCNC(=S)N/N=C/c1cccc(OCC)c1O | 20% | -26% | 7% | -20% | -11% | nt
Cc1cccc(Cn2c(CNS(=O)(=O)c3ccc4c(c3)CCCC4)nc3cccnc32)c1 | 28%[57 µM] | 0% | nt | -1% | nt | -3%[59 µM]
CCOC(=O)c1ccc(NC(=S)Nc2cccc(N)n2)cc1 | -5% | -31% | 8.9µM* | -12% | -17% | -30%
CCOC(=O)C1CCCN(S(=O)(=O)c2cc3c4c(c2)CC(=O)N4CCC3)C1 (stereo not given) | 23% | -17% | nt | -2% | nt | 3%[59 µM]
C/C=C\C(=O)N(CC)c1ccccc1C | nt | nt | 19% | nt | nt | 30%[21.5 µM]
c1ccc(NCc2cccnc2)cc1 | 18% | -7% | 17% | -20% | -6% | 45µM*
Cc1cc(C)c(NC(=O)OCCN2CCOCC2)c(C)c1 | ? | 11% | 1% | -28%[11.4 µM] | 2.7µM* | 14%
Cc1ccc(NC(=O)CSCC(=O)Nc2ccccc2C(=O)NC2CC2)cc1 | 33% | -5% | nt | -9% | 2% | 1%
COc1ccc(CCNS(=O)(=O)c2ccc(-n3cnnn3)cc2)cc1OC | -16% | 5% | -4% | -9% | -13% | ?
COc1ccc(/C=N/NC(=O)c2ccccc2O)cc1Cn1cc([N+](=O)[O-])cn1 | 29% | -4% | -14% | -6%[11.4 µM] | -10% | 10%
COc1cccc(-n2c(C)cc(/C=C3\C(=N)N4N=C(CC(=O)N5CCOCC5)SC4=NC3=O)c2C)c1 | 16% | 50µM* | -5% | -2% | -2% | -5%
